# Results taken from the supplement of paper PMC6555819.
# Assays:
# Assay in all cases: PBM binding z-score (relative to random genomic background probes); higher = stronger binding; sequences stand for … in GC…GCGATTGACAGCGTAGAATGAAGG
# [1] = test system: FXR:RXRa (NR concentration 270 nM, RXRa partner concentration 90 nM)
# Summary of the method: (§1)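 Each nuclear receptor dimer, without ligand, was incubated for 1 h on custom Agilent 4×180K protein-binding microarrays. Binding was detected with antibodies against each partner (one per run), and scanned fluorescence was regression-normalized. The binding z-scores are referenced to random human genomic background probes.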
# [2] = test system: LXRa:RXRa (NR concentration 270 nM, RXRa partner concentration 90 nM)
# Summary of the method: as §1
# [3] = test system: LXRa homodimer (NR concentration 270 nM)
# Summary of the method: as §1
# [4] = test system: LXRb:RXRa (NR concentration 270 nM, RXRa partner concentration 90 nM)
# Summary of the method: as §1
# [5] = test system: LXRb homodimer (NR concentration 270 nM)
# Summary of the method: as §1
# [6] = test system: PPARa:RXRa (NR concentration 270 nM, RXRa partner concentration 90 nM)
# Summary of the method: as §1
# [7] = test system: PPARg:RXRa (NR concentration 180 nM, RXRa partner concentration 90 nM)
# Summary of the method: as §1
# [8] = test system: PPARg:RXRa 270nM:90nM, anti-RXR (NR concentration 270 nM, RXRa partner concentration 90 nM)
# Summary of the method: as §1
# [9] = test system: PPARg:RXRa 30nM:10nM, anti-RXR (NR concentration 30 nM, RXRa partner concentration 10 nM)
# Summary of the method: as §1
# [10] = test system: PPARg:RXRa 90nM:30nM, anti-RXR (NR concentration 90 nM, RXRa partner concentration 30 nM)
# Summary of the method: as §1
# [11] = test system: PPARg:RXRa DBDmut IVT, anti-RXR (DBD mutation: RXRa K156A/R161A, NR concentration 270 nM, RXRa partner concentration 90 nM)
# Summary of the method: as §1
# [12] = test system: PPARg:RXRa IVT, anti-PPARg (NR concentration 270 nM, RXRa partner concentration 90 nM)
# Summary of the method: as §1
# [13] = test system: PPARg DBDmut IVT, anti-PPARg (DBD mutation: PPARg1 K132A/R137A, NR concentration 270 nM)
# Summary of the method: as §1
# [14] = test system: PPARg homodimer (NR concentration 180 nM)
# Summary of the method: as §1
# [15] = test system: PXR:RXRa (NR concentration 270 nM, RXRa partner concentration 90 nM)
# Summary of the method: as §1
# [16] = test system: PXR homodimer (NR concentration 270 nM)
# Summary of the method: as §1
# [17] = test system: RARa:RXR (NR concentration 270 nM, RXRa partner concentration 90 nM)
# Summary of the method: as §1
# [18] = test system: RARa homodimer (NR concentration 270 nM)
# Summary of the method: as §1
# [19] = test system: RARb:RXRa (NR concentration 270 nM, RXRa partner concentration 90 nM)
# Summary of the method: as §1
# [20] = test system: PPARg DBDmut:RXRa IVT, anti-PPARg (DBD mutation: PPARg1 K132A/R137A, NR concentration 270 nM, RXRa partner concentration 90 nM)
# Summary of the method: as §1
Sequence,PBM binding z-score [1],PBM binding z-score [2],PBM binding z-score [3],PBM binding z-score [4],PBM binding z-score [5],PBM binding z-score [6],PBM binding z-score [7],PBM binding z-score [8],PBM binding z-score [9],PBM binding z-score [10],PBM binding z-score [11],PBM binding z-score [12],PBM binding z-score [13],PBM binding z-score [14],PBM binding z-score [15],PBM binding z-score [16],PBM binding z-score [17],PBM binding z-score [18],PBM binding z-score [19],PBM binding z-score [20]
CGAACTTGGTCACCAGGACAGTGAAGAGGTTGGA,0.102,-0.231,-0.0617,-0.452,-0.791,0.239,0.758,0.47,-0.456,-0.143,1.74,2.17,-0.841,0.157,-0.0595,-0.183,0.344,-0.448,1.38,
CGTCCAAGGTCAATGTTAGGTCAGTGAAAGCATT,6.44,5.88,2.85,4.38,1.35,5.51,,4.66,0.937,3.1,2.85,3.43,-0.256,3.57,4.77,1.6,5.78,1.18,,-0.0958
CGAACCAGGTCACCAGGACAGTGAAGAGGTTGGA,5.33,3.4,0.19,2.53,-0.432,4.96,6.6,5.66,2.44,4.73,5.49,6.38,0.103,2.28,2.81,0.0931,3.75,0.523,4.37,
ATATGTAGGATAGGGTCATTCAGAAAGTAGGGAA,3.78,3.12,0.63,3.55,1.08,4.62,4.04,3.78,1.71,3.29,2.75,3.63,1.68,2.36,3.47,1.46,4.19,1.52,2.69,
AGTCAAAGTTCAGGACGAGATAACGTAAAGCACG,3.4,3.72,1.12,1.81,0.41,3.28,,4.8,2.31,3.71,-0.425,1.35,0.865,1.35,1.99,0.795,1.85,1.11,4.1,0.702
CGAACTAGGTCAGCAGGACAGTGAAGAGGTTGGA,1.24,0.718,-0.103,0.384,-0.892,3.76,5.96,5.16,2.12,4.13,7.67,7.57,0.821,0.528,0.361,-0.536,0.95,-0.352,3.61,
ACTAGAAGGCCAAGGGTCACTCAAGATTAGTCCG,3.27,3.28,0.426,3.25,-0.267,4.51,,7.08,5.69,7.96,0.756,3.55,-0.0604,5,3.73,0.235,5.15,1.18,3.92,0.734
CGAACTAGGTCACCAGGACAGTTAAGAGGTTGGA,3.97,2.32,0.241,1.84,-0.421,5.2,8.53,6.67,4.77,6.38,8.1,8.64,5.1,2.14,1.49,0.424,2.73,0.481,4.2,
CAAACTAGGTCAAGAGGTCAAAGGCCGCTTCCCG,7.41,6.17,5.69,5.21,1.49,6.45,,8.47,7.55,9.13,8.35,8.52,3,8.5,6.37,2.72,8.18,4.57,5.58,6.15
CGAACTAGGTCAAAGGACGGTGAAAGGCGACGTA,4.04,2.51,-0.304,1.41,-0.584,5.34,9.5,8,7.43,8.82,7.71,8.31,2.26,1.81,0.75,-0.279,2.05,0.114,3.76,
AGTCAAAGGTCACTAGGTAACGTAAGATTCAGCT,7.63,6.45,2.46,5.48,2.78,6.42,,8.5,6.26,8.47,5.65,7.5,0.924,4.05,4.94,1.04,5.94,2.79,,1.54
ATATTTAGGTTAGGGTCATTCAGAAAGTAGGGAA,4.69,4.1,1.88,4.8,3.1,5.27,6.6,5.63,3.17,5.27,5.81,5.68,3.04,4.04,4.34,2.43,4.64,4.29,3.73,
ATATGTAGGTTAGGGTCATTCTGAAAGTAGGGAA,4.59,3.97,1.34,4.53,1.8,5.46,7.45,6.24,3.83,5.9,6.26,6.44,1.97,2.88,4.18,1.87,,1.91,3.35,
AGTCAAAGTTCAGGACGAGGTAAAGTAAAGCACG,4.27,3.89,1.34,1.9,0.465,3.54,,4.89,1.9,4.21,0.127,1.81,0.49,2.36,2.86,1.28,2.84,1.52,4.33,0.318
CGAACTAGGTCAAAGGACTGTGAAAGGCGACGTA,3.86,2.36,-0.238,1.58,-0.452,4.89,9.38,7.84,7.28,8.69,8.23,8,0.977,1.41,0.827,-0.596,1.86,-0.095,3.58,
CGAACTAAGTCACCAGGACAGTGAAGAGGTTGGA,-0.00843,-0.109,-0.233,-0.378,-0.234,0.219,0.494,0.0365,0.0312,-0.255,2.13,1.61,-0.0362,0.131,-0.257,0.203,0.00404,-0.12,0.526,
TTATCAAGGTGAAAGGTCGTTGATGCACGCCTTG,3.92,3.41,0.476,2.84,0.104,5.86,,9.22,9.21,11,4.86,6.15,1.43,2.37,3.99,0.766,5.9,0.465,,1.25
CGAACTAGGTCACCAGCACAGTGAAGAGGTTGGA,4.03,2.42,0.171,1.53,-0.224,5.12,8.39,7.01,4.62,6.53,8.34,8.76,0.181,1.79,1.41,0.0792,2.39,0.262,4.11,
CGAACTAGGCCAAAGGACAGTGAAAGGCGACGTA,-0.669,-0.893,-0.542,-0.756,-1.2,2.97,6.79,6.81,5.3,7.2,5.96,5.66,-0.194,0.351,-0.549,-0.424,-0.24,-0.451,1.33,
ATATGTAAGTTAGGGTCATTCAGAAAGTAGGGAA,4.8,4.5,1.55,4.13,1.31,4.91,2.88,3.41,1.15,2.64,1.38,2.41,1.73,2.2,4.63,1.59,5.07,1.77,3.23,
CAAACTAGGTCACCAGGACAGTGAAGAGGTTGGA,4.67,2.73,0.391,1.92,0.0732,5.18,9.26,7.14,5.2,7.09,8.41,8.88,1.44,2.71,1.87,0.166,2.97,0.827,4.28,
CATACAGGGTCATCTAGGCCAGAGTAGGGACGGC,6.67,4.77,0.311,3.7,0.71,5.58,,5.22,2.16,4.02,1.89,3.92,0.152,1.63,3.65,0.88,4.05,0.656,4.3,1.57
CAAACTAGGTCAAAGGTCAAGGTCGAGCCAACCA,8.28,7.09,5.12,6.8,2.23,7.68,,11.5,15.3,14.1,9.03,9.29,5.8,7.67,7.26,1.52,8.89,3.88,5.76,6.79
ACTTGGAGGACAAAGGTCAGAGCTACGCCAGTGA,4.75,4.49,1.97,3.58,0.676,5.71,,9.07,8.21,10.6,2.6,5.22,1.18,4.64,4.33,0.449,5.83,2.6,4.72,1.39
AGTCAAAGTTCACTAGGCAACGTAAGATTCAGCT,5.28,5.12,2.72,2.89,0.757,4.5,,6.21,3.31,5.38,1.55,3.93,0.663,1.75,3.81,2.09,3.04,0.611,4.78,1.31
ATATGTAGGTTAGGGTCATTCACAAAGTAGGGAA,4.56,4.43,1.56,4.7,1.64,5.7,7.65,6.7,3.97,6.22,6.56,6.82,1.75,2.3,4.57,2.17,4.83,2.07,3.49,
CGAACTAGCTCACCAGGACAGTGAAGAGGTTGGA,-0.472,-0.64,-0.125,-0.561,-0.585,-0.517,0.165,-0.517,-0.602,-0.751,0.166,-0.411,0.212,-0.0125,-0.706,-0.202,-0.594,-0.478,-0.409,
CGAACTAGGTCAAAGCACAGTGAAAGGCGACGTA,3.1,2.6,-0.247,1.56,-0.247,5.18,8.01,6.88,5.18,7.17,7.81,8.43,5.29,3.43,1.01,-0.325,1.71,0.149,3.8,
ATATGGAGGTTAGGGTCATTCAGAAAGTAGGGAA,5.28,4.25,1.34,4.8,2.02,5.63,5.01,4.47,1.89,3.76,2.21,3.8,1.73,2.92,4.32,2.35,4.55,2.05,3.93,
ATATGTAGGTTAGGGTCATTCAGAAAGTAGGGAA,5.09,4.43,1.52,4.66,1.62,5.61,7.97,6.68,4.41,6.43,6.61,6.95,3.49,3.86,4.66,2.12,5.52,2.73,3.34,
